Measurements published in article PMC7862700, “An all-to-all approach to the identification of sequence-specific readers for epigenetic DNA modifications on cytosine”.

Assays:
Assay in all cases: DAPPL (digital affinity profiling via proximity ligation, sequencing); 10 mM Tris-HCl pH 7.5, 50 mM NaCl, 1 mM DTT, 4% glycerol, room temperature, 30 min; GST-TFs on glutathione beads, 16-mer random dsDNA library, 0.1% formaldehyde crosslink after washing; high values mean tight binding
Details in all cases: protein: recombinant; tags: N-terminal GST; dsDNA, one strand shown
FLI1 = molecular target: T1, FLI1 (Homo sapiens, UniProt Q01543 1-452)
T1 sequence: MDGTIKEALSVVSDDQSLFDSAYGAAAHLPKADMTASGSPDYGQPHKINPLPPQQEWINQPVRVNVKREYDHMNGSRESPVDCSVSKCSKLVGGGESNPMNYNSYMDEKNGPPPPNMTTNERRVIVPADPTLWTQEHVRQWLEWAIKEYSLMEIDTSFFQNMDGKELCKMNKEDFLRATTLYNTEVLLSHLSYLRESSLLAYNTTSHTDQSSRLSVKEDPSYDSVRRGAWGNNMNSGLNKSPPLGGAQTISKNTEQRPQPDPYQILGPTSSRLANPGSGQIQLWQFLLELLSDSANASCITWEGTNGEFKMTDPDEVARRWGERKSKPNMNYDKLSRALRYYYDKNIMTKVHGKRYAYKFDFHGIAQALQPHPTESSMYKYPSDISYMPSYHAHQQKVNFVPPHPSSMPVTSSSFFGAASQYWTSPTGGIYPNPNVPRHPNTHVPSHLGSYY
In short: (§1)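 Binding signal is each hexamer's read frequency for a factor divided by its frequency in the tag-only sample. The factors were GST-fused human transcription factors from yeast, captured on glutathione beads, DNA-barcoded and pooled with that sample. Pools were incubated with 200 nmole of a random double-stranded 16-mer DNA library in Tris/NaCl/DTT/glycerol buffer at room temperature for 30 min, then washed, crosslinked with 0.1% formaldehyde, proximity-ligated with BsaI/T4 ligase (1 h, 37 °C), PCR-amplified and sequenced on an Illumina NextSeq500.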

ELK1 = molecular target: T2, ELK1 (Homo sapiens, UniProt P19419 1-428)
T2 sequence: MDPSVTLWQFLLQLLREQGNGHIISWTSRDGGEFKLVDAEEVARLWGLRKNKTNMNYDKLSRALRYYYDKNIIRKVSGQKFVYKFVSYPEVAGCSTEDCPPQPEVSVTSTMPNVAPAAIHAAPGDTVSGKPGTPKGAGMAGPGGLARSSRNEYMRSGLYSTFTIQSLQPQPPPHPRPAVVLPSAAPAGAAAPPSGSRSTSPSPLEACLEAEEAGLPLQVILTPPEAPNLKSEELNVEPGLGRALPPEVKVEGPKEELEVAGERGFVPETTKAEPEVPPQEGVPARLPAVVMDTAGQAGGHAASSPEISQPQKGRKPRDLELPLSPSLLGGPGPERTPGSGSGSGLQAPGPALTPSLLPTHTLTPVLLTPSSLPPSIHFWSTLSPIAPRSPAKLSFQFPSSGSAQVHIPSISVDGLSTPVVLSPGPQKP
In short: as §1

GABPA = molecular target: T3, GABPA (Homo sapiens, UniProt Q06546 1-454)
T3 sequence: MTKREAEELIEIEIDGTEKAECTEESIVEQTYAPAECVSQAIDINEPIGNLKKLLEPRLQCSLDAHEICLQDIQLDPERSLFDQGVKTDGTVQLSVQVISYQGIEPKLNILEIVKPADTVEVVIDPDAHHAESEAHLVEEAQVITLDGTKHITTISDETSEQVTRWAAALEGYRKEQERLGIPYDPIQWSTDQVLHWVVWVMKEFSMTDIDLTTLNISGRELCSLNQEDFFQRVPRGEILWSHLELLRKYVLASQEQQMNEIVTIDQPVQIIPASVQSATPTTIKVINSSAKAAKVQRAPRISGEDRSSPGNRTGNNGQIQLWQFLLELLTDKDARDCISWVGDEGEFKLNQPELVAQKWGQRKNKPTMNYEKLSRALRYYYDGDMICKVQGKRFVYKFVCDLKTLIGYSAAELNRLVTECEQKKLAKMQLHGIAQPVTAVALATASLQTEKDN
In short: as §1

ERG = molecular target: T4, ERG (Homo sapiens, UniProt P11308 1-479)
T4 sequence: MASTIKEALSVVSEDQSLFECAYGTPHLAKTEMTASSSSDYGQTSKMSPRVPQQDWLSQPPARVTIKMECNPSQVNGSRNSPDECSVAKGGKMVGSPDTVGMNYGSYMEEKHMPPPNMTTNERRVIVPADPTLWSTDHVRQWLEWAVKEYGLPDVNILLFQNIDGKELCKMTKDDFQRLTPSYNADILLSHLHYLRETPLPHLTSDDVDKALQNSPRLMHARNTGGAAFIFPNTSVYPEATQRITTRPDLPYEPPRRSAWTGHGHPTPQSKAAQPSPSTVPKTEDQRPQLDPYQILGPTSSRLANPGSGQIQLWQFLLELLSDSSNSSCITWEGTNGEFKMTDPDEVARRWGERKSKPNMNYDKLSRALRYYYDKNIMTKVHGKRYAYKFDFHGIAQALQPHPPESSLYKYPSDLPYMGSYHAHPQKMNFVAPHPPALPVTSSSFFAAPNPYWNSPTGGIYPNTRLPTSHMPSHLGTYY
In short: as §1

ELF1 = ELF1 (Homo sapiens, UniProt P32519 1-619)
ELF1, sequence (P32519 whole entry): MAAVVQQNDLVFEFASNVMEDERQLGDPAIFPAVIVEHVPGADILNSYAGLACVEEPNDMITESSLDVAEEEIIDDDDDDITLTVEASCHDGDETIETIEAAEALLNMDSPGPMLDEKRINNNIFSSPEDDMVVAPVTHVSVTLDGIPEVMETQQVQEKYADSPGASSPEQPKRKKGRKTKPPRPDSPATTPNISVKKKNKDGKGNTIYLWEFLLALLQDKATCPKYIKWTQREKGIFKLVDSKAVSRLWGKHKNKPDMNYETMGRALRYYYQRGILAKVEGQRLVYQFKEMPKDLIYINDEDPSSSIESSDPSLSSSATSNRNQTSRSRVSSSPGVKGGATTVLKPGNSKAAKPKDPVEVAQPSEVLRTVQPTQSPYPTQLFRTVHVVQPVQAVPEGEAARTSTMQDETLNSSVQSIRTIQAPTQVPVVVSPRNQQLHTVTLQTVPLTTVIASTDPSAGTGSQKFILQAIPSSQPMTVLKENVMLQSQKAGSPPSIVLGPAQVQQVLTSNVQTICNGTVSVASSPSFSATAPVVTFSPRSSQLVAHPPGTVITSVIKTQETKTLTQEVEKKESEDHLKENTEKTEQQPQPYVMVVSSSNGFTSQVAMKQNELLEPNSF
In short: as §1

EHF = molecular target: T5, EHF (Homo sapiens, UniProt Q9NZC4 1-300)
T5 sequence: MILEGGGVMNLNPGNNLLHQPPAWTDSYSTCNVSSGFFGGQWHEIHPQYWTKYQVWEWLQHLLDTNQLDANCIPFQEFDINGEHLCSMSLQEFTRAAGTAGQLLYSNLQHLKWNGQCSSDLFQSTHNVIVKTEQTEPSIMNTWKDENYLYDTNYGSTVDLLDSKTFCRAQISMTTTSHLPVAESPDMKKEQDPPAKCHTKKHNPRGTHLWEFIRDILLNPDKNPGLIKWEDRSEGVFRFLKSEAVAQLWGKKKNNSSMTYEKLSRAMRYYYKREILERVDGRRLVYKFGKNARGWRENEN
In short: as §1

SPI1 = SPI1 (Homo sapiens, UniProt P17947 1-270)
In short: as §1

SPIB = SPIB (Homo sapiens, UniProt Q01892 1-262)
SPIB, sequence (Q01892 whole entry): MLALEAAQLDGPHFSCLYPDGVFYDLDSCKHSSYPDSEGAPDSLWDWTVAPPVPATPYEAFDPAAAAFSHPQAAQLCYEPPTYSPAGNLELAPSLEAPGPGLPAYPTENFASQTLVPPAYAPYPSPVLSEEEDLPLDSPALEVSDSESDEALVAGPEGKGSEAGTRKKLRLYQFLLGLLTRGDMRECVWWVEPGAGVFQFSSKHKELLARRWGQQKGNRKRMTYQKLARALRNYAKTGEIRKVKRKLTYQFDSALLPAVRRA
In short: as §1

FEV = molecular target: T6, FEV (Homo sapiens, UniProt Q99581 1-238)
T6 sequence: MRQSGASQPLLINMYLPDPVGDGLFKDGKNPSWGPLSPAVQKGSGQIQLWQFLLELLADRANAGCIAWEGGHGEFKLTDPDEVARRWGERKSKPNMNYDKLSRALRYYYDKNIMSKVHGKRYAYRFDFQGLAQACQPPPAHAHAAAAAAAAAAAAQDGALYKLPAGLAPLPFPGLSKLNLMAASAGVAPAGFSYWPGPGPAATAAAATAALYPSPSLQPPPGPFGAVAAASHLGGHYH
In short: as §1

ETV5 = ETV5 (Homo sapiens, UniProt P41161 1-510)
ETV5, sequence (P41161 whole entry): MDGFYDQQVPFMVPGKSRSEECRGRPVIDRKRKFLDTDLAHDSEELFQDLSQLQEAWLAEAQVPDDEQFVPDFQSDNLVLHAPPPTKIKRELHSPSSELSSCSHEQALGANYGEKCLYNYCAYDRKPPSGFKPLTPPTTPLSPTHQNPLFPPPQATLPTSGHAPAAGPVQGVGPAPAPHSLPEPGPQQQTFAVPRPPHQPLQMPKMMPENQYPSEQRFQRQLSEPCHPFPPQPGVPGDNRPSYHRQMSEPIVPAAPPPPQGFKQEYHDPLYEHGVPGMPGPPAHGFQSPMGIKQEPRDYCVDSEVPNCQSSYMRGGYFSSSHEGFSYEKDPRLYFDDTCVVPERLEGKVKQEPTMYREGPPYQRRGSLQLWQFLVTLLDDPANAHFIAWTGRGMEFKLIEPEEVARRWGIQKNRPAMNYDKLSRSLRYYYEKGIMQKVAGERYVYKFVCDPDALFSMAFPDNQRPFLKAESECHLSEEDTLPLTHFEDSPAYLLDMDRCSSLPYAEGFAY
In short: as §1

ELF4 = ELF4 (Homo sapiens, UniProt Q99607 1-663)
ELF4, sequence (Q99607 whole entry): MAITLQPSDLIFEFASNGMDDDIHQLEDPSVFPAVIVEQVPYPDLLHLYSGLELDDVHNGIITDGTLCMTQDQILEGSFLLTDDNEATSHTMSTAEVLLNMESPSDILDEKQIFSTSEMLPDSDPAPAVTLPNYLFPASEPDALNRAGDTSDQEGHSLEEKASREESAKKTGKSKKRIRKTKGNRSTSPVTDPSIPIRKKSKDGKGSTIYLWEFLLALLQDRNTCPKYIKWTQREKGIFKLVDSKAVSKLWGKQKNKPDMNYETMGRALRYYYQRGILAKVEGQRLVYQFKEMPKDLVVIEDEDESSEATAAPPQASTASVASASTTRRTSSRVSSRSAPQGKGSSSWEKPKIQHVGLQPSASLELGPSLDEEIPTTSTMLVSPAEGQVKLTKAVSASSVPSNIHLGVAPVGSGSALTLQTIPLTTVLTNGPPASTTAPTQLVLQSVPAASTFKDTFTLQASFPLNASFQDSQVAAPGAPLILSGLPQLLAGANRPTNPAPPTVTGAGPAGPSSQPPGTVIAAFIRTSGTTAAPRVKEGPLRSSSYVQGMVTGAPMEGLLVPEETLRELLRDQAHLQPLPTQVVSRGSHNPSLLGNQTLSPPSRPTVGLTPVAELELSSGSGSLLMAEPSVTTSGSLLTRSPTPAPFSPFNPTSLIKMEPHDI
In short: as §1

ETV2 = molecular target: T7, ETV2 (Homo sapiens, UniProt O00321 1-342)
T7 sequence: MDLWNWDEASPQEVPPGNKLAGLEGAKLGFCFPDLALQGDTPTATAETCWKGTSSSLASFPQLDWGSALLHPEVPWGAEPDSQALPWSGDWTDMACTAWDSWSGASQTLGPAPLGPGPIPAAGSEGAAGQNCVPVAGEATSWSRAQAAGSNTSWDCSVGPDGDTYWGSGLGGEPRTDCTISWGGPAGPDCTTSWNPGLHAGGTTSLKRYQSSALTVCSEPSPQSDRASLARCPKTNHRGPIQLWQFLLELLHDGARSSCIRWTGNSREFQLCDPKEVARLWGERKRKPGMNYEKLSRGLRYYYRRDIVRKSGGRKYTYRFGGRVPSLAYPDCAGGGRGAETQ
In short: as §1

ELF3 = molecular target: T8, ELF3 (Homo sapiens, UniProt P78545 1-371)
T8 sequence: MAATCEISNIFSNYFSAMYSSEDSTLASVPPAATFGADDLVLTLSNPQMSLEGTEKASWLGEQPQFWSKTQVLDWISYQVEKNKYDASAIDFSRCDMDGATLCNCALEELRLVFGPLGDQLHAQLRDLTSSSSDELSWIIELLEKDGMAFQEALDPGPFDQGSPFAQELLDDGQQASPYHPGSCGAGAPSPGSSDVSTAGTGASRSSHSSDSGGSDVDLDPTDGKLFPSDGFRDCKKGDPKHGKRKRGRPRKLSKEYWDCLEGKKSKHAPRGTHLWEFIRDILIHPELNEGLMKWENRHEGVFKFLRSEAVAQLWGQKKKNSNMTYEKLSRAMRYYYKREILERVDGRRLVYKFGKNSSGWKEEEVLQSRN
In short: as §1

ETV1 = ETV1 (Homo sapiens, UniProt P50549 1-477)
ETV1, sequence (P50549 whole entry): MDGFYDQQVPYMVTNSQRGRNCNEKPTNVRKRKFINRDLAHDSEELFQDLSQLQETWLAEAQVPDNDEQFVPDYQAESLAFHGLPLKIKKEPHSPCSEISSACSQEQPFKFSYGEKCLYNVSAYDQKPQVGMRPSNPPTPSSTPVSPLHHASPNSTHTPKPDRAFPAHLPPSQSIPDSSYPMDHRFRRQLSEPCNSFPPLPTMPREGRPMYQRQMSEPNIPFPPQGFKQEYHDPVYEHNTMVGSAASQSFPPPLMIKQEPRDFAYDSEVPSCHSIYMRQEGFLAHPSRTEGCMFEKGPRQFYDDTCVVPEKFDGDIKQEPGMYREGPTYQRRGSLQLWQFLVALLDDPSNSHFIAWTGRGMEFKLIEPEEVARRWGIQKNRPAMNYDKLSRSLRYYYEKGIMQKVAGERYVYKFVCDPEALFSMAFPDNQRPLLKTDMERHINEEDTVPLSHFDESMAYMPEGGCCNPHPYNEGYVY
In short: as §1

ERF = molecular target: T9, ERF (Homo sapiens, UniProt P50548 1-548)
T9 sequence: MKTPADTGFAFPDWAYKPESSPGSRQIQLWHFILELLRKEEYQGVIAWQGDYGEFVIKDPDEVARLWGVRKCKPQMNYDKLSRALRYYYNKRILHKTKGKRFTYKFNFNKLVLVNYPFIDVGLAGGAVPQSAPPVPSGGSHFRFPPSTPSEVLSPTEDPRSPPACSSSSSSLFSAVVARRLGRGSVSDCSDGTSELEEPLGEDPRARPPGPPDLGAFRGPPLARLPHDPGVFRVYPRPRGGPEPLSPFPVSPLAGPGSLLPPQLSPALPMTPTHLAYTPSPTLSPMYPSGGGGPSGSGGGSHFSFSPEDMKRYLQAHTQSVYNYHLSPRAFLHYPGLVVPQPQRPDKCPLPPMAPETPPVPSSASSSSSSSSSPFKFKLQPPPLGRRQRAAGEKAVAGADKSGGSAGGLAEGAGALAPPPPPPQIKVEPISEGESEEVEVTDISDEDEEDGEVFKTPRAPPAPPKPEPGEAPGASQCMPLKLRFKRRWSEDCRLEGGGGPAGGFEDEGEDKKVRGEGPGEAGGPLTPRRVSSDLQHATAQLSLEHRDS
In short: as §1

ETV3L = molecular target: T10, ETV3L (Homo sapiens, UniProt Q6ZN32 1-361)
T10 sequence: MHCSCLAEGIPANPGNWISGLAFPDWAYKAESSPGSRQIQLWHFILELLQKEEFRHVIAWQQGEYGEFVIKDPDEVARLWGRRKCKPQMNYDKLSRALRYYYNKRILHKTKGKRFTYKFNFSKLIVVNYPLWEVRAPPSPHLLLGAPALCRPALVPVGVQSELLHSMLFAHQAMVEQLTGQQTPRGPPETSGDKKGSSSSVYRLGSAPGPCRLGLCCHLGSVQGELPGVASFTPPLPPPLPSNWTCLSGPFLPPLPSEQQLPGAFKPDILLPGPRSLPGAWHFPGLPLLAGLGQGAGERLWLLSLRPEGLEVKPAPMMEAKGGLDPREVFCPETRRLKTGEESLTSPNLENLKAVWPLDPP
In short: as §1

ETS2 = molecular target: T11, ETS2 (Homo sapiens, UniProt P15036 1-469)
T11 sequence: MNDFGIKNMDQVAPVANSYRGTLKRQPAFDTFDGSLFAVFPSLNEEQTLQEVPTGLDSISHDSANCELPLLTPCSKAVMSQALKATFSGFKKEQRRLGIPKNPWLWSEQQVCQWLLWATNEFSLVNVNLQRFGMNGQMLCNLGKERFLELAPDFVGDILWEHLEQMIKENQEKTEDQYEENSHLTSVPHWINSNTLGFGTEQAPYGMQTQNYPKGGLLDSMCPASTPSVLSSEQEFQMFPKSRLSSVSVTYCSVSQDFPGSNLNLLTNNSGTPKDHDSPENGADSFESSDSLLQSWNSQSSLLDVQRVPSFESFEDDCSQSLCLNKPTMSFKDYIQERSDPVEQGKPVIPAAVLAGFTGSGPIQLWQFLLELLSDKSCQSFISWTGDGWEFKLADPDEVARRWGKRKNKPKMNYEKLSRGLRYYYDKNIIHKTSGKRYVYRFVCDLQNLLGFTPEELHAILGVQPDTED
In short: as §1

ETV7 = molecular target: T12, ETV7 (Homo sapiens, UniProt Q9Y603 1-341)
T12 sequence: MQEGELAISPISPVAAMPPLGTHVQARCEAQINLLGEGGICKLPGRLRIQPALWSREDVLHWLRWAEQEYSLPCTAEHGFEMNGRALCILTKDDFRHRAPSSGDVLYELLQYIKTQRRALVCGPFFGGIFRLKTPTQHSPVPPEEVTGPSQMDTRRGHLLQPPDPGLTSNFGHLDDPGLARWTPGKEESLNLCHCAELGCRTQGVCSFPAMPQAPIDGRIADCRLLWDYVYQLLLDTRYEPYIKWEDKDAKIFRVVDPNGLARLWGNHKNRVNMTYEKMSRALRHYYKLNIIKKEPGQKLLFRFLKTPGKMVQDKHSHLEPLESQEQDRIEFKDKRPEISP
In short: as §1

ETV3 = molecular target: T13, ETV3 (Homo sapiens, UniProt P41162-2 1-143)
T13 sequence: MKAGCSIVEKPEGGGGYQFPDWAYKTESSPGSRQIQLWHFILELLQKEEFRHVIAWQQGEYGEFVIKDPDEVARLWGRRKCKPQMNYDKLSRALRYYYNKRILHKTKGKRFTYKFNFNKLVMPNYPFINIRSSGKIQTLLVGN
In short: as §1

ETV6 = ETV6 (Homo sapiens, UniProt P41212 1-452)
ETV6, sequence (P41212 whole entry): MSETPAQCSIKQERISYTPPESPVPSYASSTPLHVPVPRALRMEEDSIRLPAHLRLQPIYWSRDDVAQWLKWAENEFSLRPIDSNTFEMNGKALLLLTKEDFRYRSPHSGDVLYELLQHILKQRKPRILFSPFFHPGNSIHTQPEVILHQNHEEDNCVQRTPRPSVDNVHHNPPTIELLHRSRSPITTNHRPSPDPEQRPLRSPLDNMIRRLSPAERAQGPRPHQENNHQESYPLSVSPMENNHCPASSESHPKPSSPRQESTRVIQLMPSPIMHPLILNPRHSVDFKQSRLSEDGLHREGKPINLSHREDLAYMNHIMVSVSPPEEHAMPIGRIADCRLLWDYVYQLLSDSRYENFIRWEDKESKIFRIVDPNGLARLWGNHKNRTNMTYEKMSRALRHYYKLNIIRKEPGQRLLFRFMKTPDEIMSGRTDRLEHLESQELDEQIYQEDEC
In short: as §1

With CATCAT the binding signal (FLI1) was 1.06 fold enrichment (6-mer frequency, TF over GST control), the binding signal (ELK1) was 1.06 fold enrichment (6-mer frequency, TF over GST control) and the binding signal (GABPA) was 1.09 fold enrichment (6-mer frequency, TF over GST control). For the same sequence, the binding signal (ERG) was 1.08 fold enrichment (6-mer frequency, TF over GST control), the binding signal (ELF1) was 1.15 fold enrichment (6-mer frequency, TF over GST control) and the binding signal (EHF) was 1.07 fold enrichment (6-mer frequency, TF over GST control). The binding signal (SPI1) was 1.11 fold enrichment (6-mer frequency, TF over GST control), the binding signal (SPIB) was 1.09 fold enrichment (6-mer frequency, TF over GST control) and the binding signal (FEV) was 1.09 fold enrichment (6-mer frequency, TF over GST control). The binding signal (ETV5) was 1.09 fold enrichment (6-mer frequency, TF over GST control), the binding signal (ELF4) was 1.07 fold enrichment (6-mer frequency, TF over GST control) and the binding signal (ETV2) was 1.22 fold enrichment (6-mer frequency, TF over GST control). For the same sequence, the binding signal (ELF3) was 1.1 fold enrichment (6-mer frequency, TF over GST control), the binding signal (ETV1) was 1.07 fold enrichment (6-mer frequency, TF over GST control) and the binding signal (ERF) was 1.1 fold enrichment (6-mer frequency, TF over GST control). The binding signal (ETV3L) was 1.07 fold enrichment (6-mer frequency, TF over GST control), the binding signal (ETS2) was 1.08 fold enrichment (6-mer frequency, TF over GST control) and the binding signal (ETV7) was 1.05 fold enrichment (6-mer frequency, TF over GST control). For the same sequence, the binding signal (ETV3) was 1.08 fold enrichment (6-mer frequency, TF over GST control) and the binding signal (ETV6) was 1.05 fold enrichment (6-mer frequency, TF over GST control).
